Test results reported in ChEMBL document CHEMBL4513216, “Probing the Open Global Health Chemical Diversity Library for Multistage-Active Starting Points for Next-Generation Antimalarials” (ACS Infect Dis, 2020).
Among all 69,000 compounds or so, about 8,600 (12%) showed an effect of 50% or more. What follows is part of a selection rich in strong results, with near analogues and random picks from the rest.

System: Plasmodium berghei
Assay: Screen against P. berghei liver stage (PbLuc), transformed with Luciferase, at 10uM
Type: functional, HepG2
Settings: tested at 10 uM

Row | SMILES | INHIBITION
1 | CN(CC1(O)CCCC1)C(=O)c1cccc(Nc2cnccn2)c1 | 22%
2 | CCN(CC)C(=O)CN1CCc2nc(C3CCNCC3)nc(NC)c2C1 | 23.9%
3 | CNC(=O)c1n[nH]c2c1C(c1cccc3[nH]ccc13)CC(=O)N2 (configuration not stated) | 24.4%
4 | c1cncc(OCc2nnn3c2CN(Cc2ccsc2)CCC3)c1 | 16.6%
5 | c1cnc2c(c1)cc(C1CCOCC1)n2CCN1CCOCC1 | 32.4%
6 | CS(=O)(=O)NCC1CCCCN1C(=O)Nc1cccnc1N1CCCC1 (configuration not stated) | 34.7%
7 | Cn1nc(C#N)c2c1CN(C(=O)c1cccnc1)CCC2 | 9.3%
8 | CC(=O)N1CCC2(CCN(Cc3cccc(F)c3)CC2)CC1 | -12.1%
9 | CNC(=O)C1(N2CCC[C@H]2C(=O)NC2CCOCC2)CCOCC1 | 15.4%
10 | CC(CO)(CO)NC(=O)C1CCC(=O)N(Cc2ccc(Cl)cc2)C1 (configuration not stated) | 35.7%
11 | Cn1cc(N2C(=O)CC[C@@H]3[C@H]2CCN3Cc2cccc(C#N)c2)cn1 | -24.1%
12 | Cc1nc(-c2ccncc2)ncc1C(C)NC(=O)CN1CCCCC1 (configuration not stated) | 35.8%
13 | CCC1=N[C@@]2(CC[C@@H]3CN(C(=O)NCc4ccccc4C)C[C@@H]32)C(=O)N1 | 70.7%
14 | O=C1CCCN1c1cccc(N2CCC(NCCc3cscn3)CC2)c1 | 14.3%
15 | COC(=O)CN(C(=O)c1cccc(F)c1Cl)c1cccc(C)n1 | 29.8%
16 | CS(=O)(=O)c1ccc(Cl)c(C(=O)NCCC2=CCCCC2)c1 | -19.2%
17 | COCC(=O)N1CCOCC2(CCN(Cc3cccs3)C2)C1 (configuration not stated) | -13.2%
18 | COc1cccc(CNC(=O)C(C)n2ccnc2C(C)C)c1OC (configuration not stated) | 62.1%
19 | CC(C)(C)c1ncc(C(=O)NC(C(N)=O)c2ccccc2)s1 (configuration not stated) | 3.15%
20 | O=C(NC1CCCC1)c1cc2c(s1)CCN2C(=O)c1ccccc1 | 55.9%
21 | CCc1noc(CN(CC)C(=O)CC2C(=O)NCCN2CC=C(C)C)n1 (configuration not stated) | 16.9%
22 | O=c1cc(N2CCOCC2)cnn1CCc1ccc(F)cc1 | -0.529%
23 | CCOCC1CN(C(=O)c2ccnnc2)Cc2cnn(CC)c21 (configuration not stated) | 5.44%
24 | O=C(CC1CC1)NCc1cc(=O)n2c(n1)CN(Cc1ccoc1)CCC2 | 36.8%
25 | COC1(CNC(=O)c2ccsc2)CCSC1 (configuration not stated) | 5.91%
26 | CN(C)c1ccc(CNCc2ccc(N3CCOCC3)cc2)cn1 | -0.551%

Row | SMILES | INHIBITION
27 | CC(C)CN1CCC2(CC(C(=O)NCc3cccnc3)=NO2)C1 (configuration not stated) | -11.6%
28 | Cc1nn(C)c(C)c1C1COCCN1c1ncnc2sccc12 (configuration not stated) | -7.11%
29 | Cc1cc(CCC(N)=O)cc(C2CCCN2Cc2cnc(C)nc2)n1 (configuration not stated) | 52%
30 | O=C(CCc1nccs1)N1CCCC(n2ccnc2)C1 (configuration not stated) | -1.14%
31 | CC(C)=CCN1CCC2(CC1)CC(=O)N(Cc1cc(F)cc(F)c1)C2 | 38.6%
32 | Cc1ccc(N2CCO[C@H]3CN(C(=O)c4cccc(C)n4)C[C@H]32)nn1 | 53%
33 | NS(=O)(=O)CCN1CCOC(c2ccc(Cl)cc2)C1 (configuration not stated) | -51.9%
34 | CCN(C(=O)CN1CCCC1c1ccc(OC)cc1)c1ccccc1 (configuration not stated) | -47.9%
35 | O=C([C@@H]1CC[C@@H]2[C@@H](CCN2c2ccncn2)O1)N1CCCCO1 | 5.68%
36 | Cc1ccc(N2CCCC(NCC3=Cc4ccccc4OC3)C2)nn1 (configuration not stated) | -4.94%
37 | CNC(=O)C1(c2cnccn2)CCCN1C(=O)c1ccccc1F (configuration not stated) | 13.5%
38 | O=S(=O)(C1CC1)N1CCO[C@H]2[C@@H](Oc3cccnc3)CC[C@@H]21 | 37.1%
39 | COCCN1CCCC2(CCN(c3ncc(Cl)cc3Cl)C2)C1=O (configuration not stated) | -5.8%
40 | O=C(NCCc1nc(C2CC2)no1)[C@H]1CNC[C@H](C(=O)N2CCCC2)C1 | -31.3%
41 | COCCSCC(=O)NCc1ccnc(N(C)C)c1 | 46.4%
42 | COc1ccc(C(=O)Nc2cccc(SC)c2)c(OC)n1 | -138%
43 | CCc1cnc(N)nc1NCCn1cc(Cl)cn1 | 30.4%
44 | O=c1[nH]nc(CNCc2ccc(OC34CCCN(CC3)C4)cc2)[nH]1 (configuration not stated) | 21.085%
45 | O=C(c1cnc(C2CC2)nc1O)N1CCN(Cc2ccccc2F)CC1 | -0.554%
46 | O=C1CNc2ncnc(N3CCN(Cc4cccc(F)c4)CC3)c2N1 | 55.7%
47 | Cn1c(CN2CCOCC2)nnc1C1CCCN(C(=O)CCC2CC2)C1 (configuration not stated) | 8.51%
48 | CCOCC1CN(C(=O)c2cccn2C)Cc2cnn(CC3CC3)c21 (configuration not stated) | 19%
49 | CC1CCCN(CCNC(=O)c2ccn(-c3ccc(F)cc3)n2)C1 (configuration not stated) | 3.15%
50 | CCn1cc(CN(C)Cc2cnn(-c3ccc(F)cc3)c2)cn1 | 17%
51 | O=C(CCc1cc2n(n1)CCCN(CCc1ccccc1)C2)NC1CC1 | 24.1%
52 | O=C(CCn1cccn1)NCC(c1cccs1)N1CCCC1 (configuration not stated) | 66.9%

Row | SMILES | INHIBITION
53 | Cn1cc(-c2c(C#N)c(N)nc3c2CCc2[nH]ccc2-3)cc1C#N | 50%
54 | CCCn1nc2c(cc1=O)CN(Cc1cc(C)on1)CC2 | 40.1%
55 | COCCN1C(=O)CCC12CCCN(Cc1nccs1)CC2 (configuration not stated) | 48.6%
56 | O=C(NCc1cccnc1)[C@@H]1C[C@H]2[C@H](CCN2c2ncc(F)cn2)O1 | 21.8%
57 | Cc1nn(C)c(N(C)C)c1CNCc1cccnc1N1CCOCC1 | -69.3%
58 | CCS(=O)(=O)N1CCOC2(CCCN(c3ccccn3)C2)C1 (configuration not stated) | 50.7%
59 | CC(=O)N1CCCn2nc(CNS(=O)(=O)Cc3ccccc3)cc2C1 | -3.83%
60 | CCn1c(SCC(N)=O)nnc1C(C)NC(=O)c1ccc(Cl)cc1 (configuration not stated) | 31.6%
61 | O=C(CCn1nc(C(F)(F)F)c(Br)c1C1CC1)NN1CCOCC1 | -25.5%
62 | CCS(=O)(=O)N1CCC2(CC1)CC(CC(=O)NC1CC1)c1ccccc12 (configuration not stated) | -5.22%
63 | Cn1ncc(N2CCOC(CCNC(=O)NC(C)(C)C)C2)cc1=O (configuration not stated) | 71.2%
64 | O=C(c1ccnnc1)N1CC[C@H](OCC2CC2)[C@@H]1Cc1ccncc1 | 66.2%
65 | O=C(c1ccncc1)N1CC2(CCNCC2)c2cc(Cl)ccc21 | 5.04%
66 | COCCN1C(=O)CCC12CCN(C(=O)CNC(C)=O)CC2 | -49.2%
67 | Cc1cccc(CN2CCC(c3nccn3CC(N)=O)CC2)n1 | 58.3%
68 | O=C(NCc1cccnc1N1CCCCC1)c1ccc2[nH]nnc2c1 | 17.5%
69 | O=C(NCC1CC1)[C@H]1C[C@@H]2CCN(Cc3ccc4c(c3)OCO4)C[C@@H]2O1 | 30.4%
70 | CN(C)C[C@H]1OC[C@@H]2CN(C(=O)NCc3cccnc3)CC[C@@H]21 | 5.63%
71 | Cc1cccc(C(=O)N2CCCSCC2CN2CCCC2)c1 (configuration not stated) | -19.7%
72 | OCCN1CCC(CNCc2ccccc2OC(F)(F)F)CC1 | 4.8%
73 | CN1CCN(C(=O)c2cc3sccc3n2Cc2ccc(Cl)cc2)CC1 | 13.9%
74 | CCc1nc(C2CCCN2C(=O)c2cc3c(s2)CCC3)no1 (configuration not stated) | 7.08%
75 | CCn1cc(S(=O)(=O)N2CCC(C)CC2)c(C)n1 | 4.35%
76 | O=C(c1sccc1C1CC1)N1CCN(CC(F)(F)F)CC1 | 27.6%
77 | CN(C)CCN1C(=O)CCC12CCCN(C(=O)c1ccncc1F)C2 (configuration not stated) | -24.1%
78 | CCCOc1ccc(C(=O)N2CCN3CCNC(=O)C3C2)cc1Cl (configuration not stated) | 18.7%

Row | SMILES | INHIBITION
79 | CN(CC(=O)N1CCCC1c1cnn(C)c1)Cc1ccccc1 (configuration not stated) | -25.8%
80 | CN(C)S(=O)(=O)N1C[C@H](Oc2cccnc2)[C@H]2OCCC[C@H]21 | 14.2%
81 | CN1CCN(C(=O)c2ccc(Cn3cc(Br)cn3)cc2)CC1 | 30.7%
82 | CS(=O)(=O)N1CCCN(c2nccn3cnnc23)CC1 | -39.2%
83 | Cc1nc(O)ccc1C(=O)N1CCCC1c1nc(-c2ccccc2)n[nH]1 (configuration not stated) | 69.8%
84 | Cc1cc2c(cc1Cl)C=CC1(CCN(C(=O)N3CCOCC3)CC1)O2 | 89.9%
85 | CC(Cn1cncn1)NCc1csc2c1CCCC2 (configuration not stated) | 51.1%
86 | CN(C(=O)c1cccn1C)C1CCC(NC(=O)OC(C)(C)C)CC1 (configuration not stated) | 22.3%
87 | N#Cc1cccnc1NCc1ccc(S(=O)(=O)NCC2CCCO2)cc1 (configuration not stated) | 55.6%
88 | CC/C=C(\C)CN1CCC(CNC(=O)c2c[nH]c(=O)c(Cl)c2)C1 (configuration not stated) | 63.8%
89 | COCCN1CCCC2(CCN(c3ncnc(C)c3C)C2)C1=O (configuration not stated) | 69.6%
90 | CCOC1CCN(C(=O)NCCN(C)C(=O)OC(C)(C)C)CC1 | 58.2%
91 | Cc1cc(C(=O)N[C@H](C)c2onc(C)c2C(=O)O)c(C)o1 | -12.2%
92 | O=C(c1ccncc1F)N1CCCC1c1nc(-c2ccccc2)n[nH]1 (configuration not stated) | 16.8%
93 | Cn1ccnc1-c1cn(CCCc2csc(N)n2)nn1 | 17.5%
94 | Cc1ccc2c(c1)C(=O)NCC1(CCN(C(=O)c3ccnn3C)CC1)O2 | 8.72%
95 | CCCc1nc(C(=O)NCc2cccnc2-n2cncn2)cs1 | -22.1%
96 | CCO[C@H]1C[C@@H](O)C12CCN(S(=O)(=O)c1ccccc1OC)CC2 | 46.4%
97 | CC(=O)N1CCN(Cc2ccc3c(c2)OCCO3)CC(O)C1 (configuration not stated) | 15.8%
98 | CN1CCOC(CNC(=O)CCCc2ccccc2)C1 (configuration not stated) | -4.15%
99 | CC(C)N(C)C(=O)C1CCN(Cc2cnc3ccccn23)CC1 | 63.3%
100 | CCn1nc(CNC(=O)C2CCCN(C(=O)COC)C2)c2ccccc21 (configuration not stated) | 10.5%
101 | Cc1ccc(C)c2c(C)c(C(=O)NCCCn3cnnc3)[nH]c12 | -56.7%
102 | O=C1c2cc(Br)cc(Br)c2OCC1(CN1CCCC1)CN1CCCC1 | 59%
